Screens deposited in PubChem by National Center for Advancing Translational Sciences (NCATS).
DT40 TDP1 CPT = DT40-hTDP1 cell growth loss with CPT; chicken DT40 Tdp1-/-;hTDP1 cells + 20 nM CPT, ATP luminescence, 48 h; Potency, µM (series often up to 46.2 µM), for the others: top-dose activity change, negative = growth inhibition, actives largely listed as inhibitors; 420,000 tested, 12% active; further: potency means the concentration at half of the fitted maximal effect; on the % scale 0 is the no-effect control and ±100 the full control effect; nearly all actives have a fitted effect of over 55% in size
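Chicken DT40 Tdp1-/- cells complemented with human TDP1, 400 cells/well, exposed to compounds plus 20 nM camptothecin for at least 48 h at 37 C; viability read as ATP content by CellTiter-Glo luminescence.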
HepG2 viability = counter-screen for TGF-b inhibitors: cytotoxicity in HepG2 cells; HepG2 CAGA-GFP viability, ATP luminescence, 18 h; Potency, µM (series often up to 46.1 µM), for inactives: at the top dose activity change, negative = cytotoxicity, hits mostly cytotoxic; 410,000 tested, 0.76% active; further: potency means the concentration at half of the fitted maximal effect
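HepG2 CAGA-GFP cells (1000/well, DMEM with 1% FBS) received compound, then TGF-beta at 500 pg/mL final, and were incubated 18 hours at 37 degrees C. Viability was read by CellTiter-Glo luminescence. Media-only wells were set as complete cell-killing and DMSO as no toxicity.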
TDP1 inh = TDP1 (human) enzyme inhibition. recombinant TDP1, AlphaScreen DNA substrate cleavage. AID 485290. 350,000 tested, 0.28% active. Potency, µM (top dose mostly 130 µM), for the others: at the top dose activity change, negative = inhibition, most hits filed as inhibitors; further: potency means the concentration at half of the fitted maximal effect; on the % scale 0 is the no-effect control and ±100 the full control effect; nearly all actives have a fitted effect of over 40% in size
Target sequence (Q9NUW8 whole entry, looked up): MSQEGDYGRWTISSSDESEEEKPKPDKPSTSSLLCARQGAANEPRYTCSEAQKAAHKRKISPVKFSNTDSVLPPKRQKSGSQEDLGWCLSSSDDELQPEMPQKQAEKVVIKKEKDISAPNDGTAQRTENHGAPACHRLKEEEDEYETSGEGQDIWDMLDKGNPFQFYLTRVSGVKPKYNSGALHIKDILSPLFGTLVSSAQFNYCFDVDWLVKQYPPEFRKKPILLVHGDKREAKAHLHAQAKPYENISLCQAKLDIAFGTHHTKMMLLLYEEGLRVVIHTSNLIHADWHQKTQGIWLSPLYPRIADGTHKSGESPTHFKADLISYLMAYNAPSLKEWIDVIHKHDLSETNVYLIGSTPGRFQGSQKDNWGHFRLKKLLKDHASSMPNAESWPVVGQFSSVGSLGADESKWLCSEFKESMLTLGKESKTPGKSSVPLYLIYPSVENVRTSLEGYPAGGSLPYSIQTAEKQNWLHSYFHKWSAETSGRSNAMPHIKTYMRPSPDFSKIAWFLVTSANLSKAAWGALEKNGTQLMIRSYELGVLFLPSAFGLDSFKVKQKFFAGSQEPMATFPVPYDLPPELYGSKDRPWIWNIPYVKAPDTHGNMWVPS
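Enzyme-compound mixtures sat 15 min at room temperature, followed by a 5 min reaction with 15 nM final substrate and 10 min with AlphaScreen beads. Recombinant human Tdp1 was used at 1 nM final.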
IL1B secr inh = inflammasome signaling inhibition, IL-1 beta readout. THP-1 LPS/ATP IL-1B secretion, AlphaLISA, 16 h; hits give low values. activity change, % at 57.5 µM. AID 743279. 360,000 tested, 4.7% active; in the data active means activity change below about -50%; inconclusive means mostly about -30% to -49%; further: on the % scale 0 is the no-effect control and ±100 the full control effect
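THP-1 cells pretreated 1 hr with compounds (up to 57.5 uM final), then stimulated with LPS (250 ng/mL final) plus ATP (1.25 mM final); secreted IL-1B measured by AlphaLISA after 16 hr, decreased signal indicating inhibition.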
DT40 TDP1 no CPT = qHTS for Inhibitors of human tyrosyl-DNA phosphodiesterase 1 (TDP1): qHTS in cells in absence of CPT. DT40 Tdp1-/- hTDP1 cells, no CPT, ATP luminescence, 48 h. Potency, µM (highest dose often 46.2 µM), without a hit: top-dose activity change, negative = growth inhibition, hits mostly inhibitors. AID 686978, 2013. 420,000 tested, 15% active; further: potency means the concentration at half of the fitted maximal effect; on the % scale 0 is the no-effect control and ±100 the full control effect; nearly all actives have a fitted effect of over 55% in size
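No-CPT arm: Tdp1-/-;hTDP1 DT40 cells (400/well) plus compounds, incubated ≥48 hr at 37 °C. Readout CellTiter-Glo luminescence.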
TGFb inhibitor = inhibitors of TGF-b signaling; HepG2 CAGA-GFP TGF-b/SMAD3 reporter, GFP fluorescence, 18 h; TGF-beta stimulated, 500 pg/mL final; Potency, µM (highest dose often 46.1 µM), without a hit: at the highest dose activity, negative = inhibition, most hits filed as inhibitors; 410,000 tested, 1.2% active; further: potency means the concentration at half of the fitted maximal effect; on the % scale 0 is the no-effect control and ±100 the full control effect; nearly all actives have a fitted effect of over 65% in size
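Per well, imaged GFP fluorescence of HEPG2 CAGA-GFP cells gives the signal; cells get compound, then TGF-beta (500 pg/mL final), 18 h at 37 degrees C; %Activity versus -TGF-beta and +DMSO controls.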
The depositor's hits bear a star; [ ] = dose if it differs, or a comment. Compounds with a hit are over-represented: about 19% of the library has one in this group of screens. Unless noted, the call rests on the fitted dose curve; in most records, active means well fitted curve in the direction sought with a large enough effect; inconclusive means small, poorly fitted or top-dose-only effect, or another doubt; inactive means no such curve, though single readings can be large; an effect the other way counts as inactive or inconclusive.

How did COc1cccc(C2CC(c3ccc(C)cc3)=NN2C(=O)c2ccccc2F)c1OC (stereo not given) do in these assays?
DT40 TDP1 CPT: inconclusive; HepG2 viability: -63.6%; IL1B secr inh: -18.1; DT40 TDP1 no CPT: inconclusive; TGFb inhibitor: inconclusive

Results for CCCc1nc2ccc(C)cn2c1Cc1ccccc1OC ?
DT40 TDP1 CPT: 20.6µM*; HepG2 viability: -41.0%; IL1B secr inh: 0.0; DT40 TDP1 no CPT: 20.6µM*; TGFb inhibitor: inconclusive

Results for O=C(CC1c2ccccc2C=C(c2ccsc2)N1c1ccc(-c2cccnc2)cc1)C1CC1 (stereo not given) ?
DT40 TDP1 CPT: inconclusive; IL1B secr inh: -13.0; DT40 TDP1 no CPT: 18.4µM*

What do the screens show for `CC1(C)CC[C@]2(C(=O)O)CC[C@]3(C)C(=CCC4[C@@]5(C)CC[C@H](O)C(C)(C)[C@@H]5CC[C@]43C)C2C1` (stereo not given in full)?
DT40 TDP1 CPT: -1.6%; TDP1 inh: 4.8%; DT40 TDP1 no CPT: -9.4%

Results for Cc1cc(C)c2nc(C)cc(N/N=C/c3ccc(O)cc3)c2c1 ?
DT40 TDP1 CPT: 3.26µM*; HepG2 viability: 17.8µM*; IL1B secr inh: -98.3*; DT40 TDP1 no CPT: 3.26µM*; TGFb inhibitor: 20µM*

How did Cc1ccc(C)c(-c2csc(NC(=O)c3c(C)noc3C)n2)c1 do in these assays?
DT40 TDP1 CPT: inconclusive; HepG2 viability: -13.0%; TDP1 inh: 0.5%; IL1B secr inh: 62.3; DT40 TDP1 no CPT: inconclusive; TGFb inhibitor: -13.5%

What do the screens show for `O=C(CSc1ccccc1)Nc1ccc2c(c1)C(=O)NC2=O`?
DT40 TDP1 CPT: 0.3%; HepG2 viability: -6.9%; TDP1 inh: 0.3%; IL1B secr inh: 5.1; DT40 TDP1 no CPT: 1.6%; TGFb inhibitor: 2.8%

What do the screens show for `C#CCOCCOCCOCCNc1nc(N2CCN(C(=O)CCCCCCCCCCNC(=O)[C@H](CCCCN)n3cc(C)nn3)CC2)nc(N2CCN(C(=O)CCCCCCCCCCNC(=O)[C@H](CCCN=C(N)N)n3cc(C[C@@H](C)CC)nn3)CC2)n1`?
DT40 TDP1 CPT: 23.1µM*; HepG2 viability: -101.4%; TDP1 inh: 14.2%; IL1B secr inh: -101.7*; DT40 TDP1 no CPT: 11.6µM*; TGFb inhibitor: inconclusive

What do the screens show for `CC1C/C(=N\NC(=S)NCc2ccccc2)CC(C)(C)C1` (stereo not given)?
DT40 TDP1 CPT: inconclusive; HepG2 viability: -17.8%; TDP1 inh: -7.9%; IL1B secr inh: 22.0; DT40 TDP1 no CPT: 25.9µM*; TGFb inhibitor: -11.7%

How did CCCc1c(-c2ccc(O)cc2)nn(-c2ccc(O)cc2)c1-c1ccc(O)cc1 do in these assays?
DT40 TDP1 CPT: inconclusive; HepG2 viability: -44.1%; TDP1 inh: 10.7%[56.1 µM]; IL1B secr inh: -18.9; DT40 TDP1 no CPT: inconclusive; TGFb inhibitor: -2.4%

How did COc1ccc2c(Cl)c(C(=O)NCCc3ccc(S(N)(=O)=O)cc3)sc2c1 do in these assays?
DT40 TDP1 CPT: -21.6%; HepG2 viability: 22.6%; IL1B secr inh: 10.5; DT40 TDP1 no CPT: 2.4%; TGFb inhibitor: -0.6%

Results for CCn1nnc2cc(C(=O)Nc3cccc(Cl)c3)ccc21 ?
DT40 TDP1 CPT: 5.8%; HepG2 viability: 4.3%; TDP1 inh: 5.3%; DT40 TDP1 no CPT: -16.9%; TGFb inhibitor: -13.7%

How did COc1ccc(C(=O)NNC(=O)c2ccccc2[N+](=O)[O-])cc1 do in these assays?
DT40 TDP1 CPT: -15.2%; HepG2 viability: 21.3%; TDP1 inh: -5.5%; IL1B secr inh: 1.5; DT40 TDP1 no CPT: 4.2%; TGFb inhibitor: -7.3%

How did O=C(Nc1ccc(O)c2c(=O)cc(-c3cccc(Cl)c3)oc12)c1ccccc1Cl do in these assays?
DT40 TDP1 CPT: inconclusive; HepG2 viability: -13.1%; IL1B secr inh: -8.2; DT40 TDP1 no CPT: 20.6µM*; TGFb inhibitor: -17.1%

Results for COC(=O)c1ccccc1NC(=O)c1nc(S(=O)(=O)Cc2cccc(C)c2)ncc1Cl ?
DT40 TDP1 CPT: 2.91µM*; HepG2 viability: 3.9%; TDP1 inh: 7.0%; DT40 TDP1 no CPT: 2.59µM*; TGFb inhibitor: -3.4%

Results for COc1cc(C(=O)ON=C2C=C(C)C(=O)C(C)=C2)cc(OC)c1OC ?
DT40 TDP1 CPT: 14.6µM*; HepG2 viability: -5.8%; TDP1 inh: 5.6%; IL1B secr inh: -20.1; DT40 TDP1 no CPT: 16.4µM*; TGFb inhibitor: 2.7%

Results for CCc1ccccc1NC(=O)CC(c1ccc(F)cc1)N1Cc2ccccc2C1=O (stereo not given) ?
DT40 TDP1 CPT: 23.1µM*; HepG2 viability: -23.4%; TDP1 inh: 5.6%; DT40 TDP1 no CPT: 23.1µM*; TGFb inhibitor: inconclusive

How did O=C(NCc1cccc(F)c1)c1ccc(NC(=O)c2nsc3ccccc23)cc1 do in these assays?
DT40 TDP1 CPT: inconclusive; HepG2 viability: -48.6%; TDP1 inh: 0.0%; DT40 TDP1 no CPT: inconclusive; TGFb inhibitor: 29.7%

Results for Cc1ccc(Cl)cc1NS(=O)(=O)c1ccc(-n2cccn2)cc1 ?
DT40 TDP1 CPT: inconclusive; HepG2 viability: -2.4%; TDP1 inh: 5.8%; IL1B secr inh: 12.1; DT40 TDP1 no CPT: -19.3%; TGFb inhibitor: 0.6%

How did O=C(COC(=O)CNC(=O)c1ccc(Cl)cc1Cl)Nc1cccc(S(=O)(=O)N2CCCC2)c1 do in these assays?
DT40 TDP1 CPT: -13.2%; HepG2 viability: 0.1%; TDP1 inh: 2.4%; IL1B secr inh: 19.2; DT40 TDP1 no CPT: -25.7%; TGFb inhibitor: -0.6%

What do the screens show for `Cc1ccc(C)c(N2CCN(C(=O)c3ccc4c(=O)n5c(nc4c3)CCCCC5)CC2)c1`?
DT40 TDP1 CPT: 16.4µM*; HepG2 viability: -30.7%; IL1B secr inh: inconclusive; DT40 TDP1 no CPT: 16.4µM*; TGFb inhibitor: inconclusive

What do the screens show for `Cc1cccc(-c2cc3nc(-c4ccccc4)cc(=O)n3[nH]2)c1`?
DT40 TDP1 CPT: 23.1µM*; HepG2 viability: 4.0%; IL1B secr inh: 0.6; DT40 TDP1 no CPT: 23.1µM*; TGFb inhibitor: 0.0%

Results for COCCCNC(=O)C[C@@H]1C[C@@]2(C(=O)OC)CCCCC=C2N(Cc2ccc(Cl)cc2Cl)C1=O ?
DT40 TDP1 CPT: inconclusive; IL1B secr inh: -5.2; DT40 TDP1 no CPT: 16.4µM*

Results for COc1ccc(C(=O)NCCCOc2cccc(NC(C)=O)c2)cc1 ?
DT40 TDP1 CPT: 5.2%; HepG2 viability: -25.8%; TDP1 inh: 5.5%; IL1B secr inh: 18.6; DT40 TDP1 no CPT: -14.2%; TGFb inhibitor: 0.4%

How did CC(C)C(=O)N1CCN(c2ccc(NC(=O)COc3ccccc3[N+](=O)[O-])cc2)CC1 do in these assays?
DT40 TDP1 CPT: 14.6µM*; HepG2 viability: -19.1%; TDP1 inh: -2.4%; IL1B secr inh: -90.2*; DT40 TDP1 no CPT: 18.4µM*; TGFb inhibitor: -14.5%

What do the screens show for `COc1ccc2[nH]c(=O)c(CN(Cc3cccs3)C(=S)NCC3CCCO3)cc2c1` (stereo not given)?
DT40 TDP1 CPT: 23.1µM*; HepG2 viability: -0.8%; IL1B secr inh: -3.9; DT40 TDP1 no CPT: 23.1µM*; TGFb inhibitor: -15.4%
